Tat export inh: inhibitors of E. coli Tat protein transport; hit rate 0.036% among 340,000; E. coli MC4100 TorA-mCherry Tat export, fluorescence; inhibition, % at 10 µM; AID 488895;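 active = mean replicate inhibition at least 50% and at least half of replicates individually reaching 50%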;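 note: exported cargo escapes ClpAP degradation while cytoplasmic cargo is degraded and loses fluorescence; 0% = median of neutral control wells and 100% = median of NaSCN control wells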
E coli growth-1: counter-screen for AddAB inhibitors: E. coli growth inhibition; E. coli V3065 growth, OD600 absorbance, 18 h; inhibition, % at 11.9 µM; hit rate 0.27% among 330,000;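 active = inhibition above the campaign's mean inhibition across all tested compounds plus 3 SD, cut at about 9.9% in these data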;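 note: uninfected addAB+ strain grown without phage in ampicillin broth; 0% = DMSO wells and 100% = ciprofloxacin 0.95 µg/ml wells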
AddAB inh: less growth of phage-infected E. coli with AddAB; E. coli expressing H. pylori AddAB, absorbance growth; inhibition, % at 11.9 µM; hit rate 0.29% among 330,000; AID 435030; in the data active = inhibition above about 12%;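 note: 0% = vehicle wells of infected cells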
E coli growth-2: inhibitors of Escherichia coli growth; OD600, 23 h; stronger effect = lower value; OD600 absorbance (concentration not given with the values); hit rate 0.21% among 330,000; AID 1053175;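 active = OD600 absorbance below the run mean of sample wells minus 3.6 SD, in any replicate, cut at about 0.56 in these data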
phage Ecoli inh: E. coli growth loss with phage present; growth absorbance; inhibition, % at 11.9 µM; hit rate 0.26% among 360,000; AID 651602; in the data active = inhibition above about 11%
Numbers without * were called inactive; i = inactive; ? = inconclusive; · = not tested or not shown. Compounds with a hit are over-represented: about 0.51% of the library has one in this group of screens.

SMILES	Tat export inh	E coli growth-1	AddAB inh	E coli growth-2	phage Ecoli inh
CC(=O)NNC(=S)NC(=O)c1ccccc1	-28	1	0	0.4*	-3
CCCCN(C)CCOc1ccccc1OCC	0	-3	0	0.065*	2
COc1ccc(-c2sc3ccccc3c2-c2ccc(OCCN(C)C)cc2)cc1	1	-3	2	0.47*	3
CC(=O)Oc1c(I)cc(I)cc1C(=O)Nc1ccc(Cl)cc1	-10	12*	11	·	8
O=c1oc2cc(O)ccc2s1	-1	10.0*	8	·	2
COC(=O)c1cc(=O)n(CCc2ccc(OC)cc2)c(=Nc2ccc(F)c(Cl)c2)s1	0	-2	0	0.81	2
C#CCOCCOCCOCCNc1nc(N2CCN(C(=O)Cn3cc(CCCCN)nn3)CC2)nc(N2CCN(C(=O)C(C)n3cc(CCC(=O)O)nn3)CC2)n1 (configuration not stated)	·	·	·	0.714	·
CCSc1nnc(NC(=O)c2cnccn2)s1	·	0	1	0.72	·
COC1OC2O[C@@]3(C)CCC4C(C)CCC(C1C)[C@@]24OO3 (some centres not stated)	·	·	·	0.357*	·
NCCCCC1CNC(=O)C(=O)N1CCc1cccc2ccccc12 (configuration not stated)	·	·	·	0.659	·
CCCSc1ccc(C2N[C@@](C)(C(=O)OC)C3C(=O)N(C)C(=O)C23)cc1OC (some centres not stated)	·	·	·	0.71	·
CCCC1Cc2ccccc2N1C(C)=O (configuration not stated)	·	·	·	0.65	·
CCc1ccc(C(C)NC(=S)NC2CCCCC2)cc1 (configuration not stated)	10	·	·	0.7	·
O=C(CCN1CCOCC1)NNC(=S)NC(=O)c1ccc(Br)cc1	-2	3	1	0.47*	-3
COC(=O)c1cccc(C23CC4(C2)C(CN(Cc2cccnc2)C4c2ccccc2)C3c2ccc(C(F)(F)F)cc2)c1 (configuration not stated)	·	·	·	0.741	·
O=C(CC1CC=CCC(Cc2ccc(F)cc2)C(=O)OC(c2ccccc2)CNC1=O)NC(CO)Cc1ccccc1 (configuration not stated)	·	·	·	0.67	·
CNS(=O)(=O)c1ccc(NC(=O)Nc2cccc(F)c2)cc1	-7	7	10	0.51*	5
C[C@@]12CCC=CC1C(c1ccc(C=Cc3ccccc3)cc1F)N(Cc1ccccc1)C2=O (some centres not stated)	·	·	·	0.735	·
C(=C\c1nc2ccccc2[nH]1)/c1ccccc1	4	-2	1	0.53*	2
O=C(COc1ccc(Cl)cc1)Nc1ncc([N+](=O)[O-])s1	-5	·	·	0.66	3
Oc1ccc2c(c1)oc1cc(O)ccc12	2	-2	1	0.59	1
CN(C)c1ccc(/C=C/c2ccc3ccccc3[n+]2C)cc1	i	18*	28*	0.29*	7
CCn1cc(C(=O)O)c(=O)c2cc(OC)ccc21	-1	3	10	0.53*	-1
Cc1nc(N)nc(N)c1CCCc1ccc(Cl)c(Cl)c1	-16	4	5	0.41*	4
CN1CCN(C(=O)C(=Cc2ccc3c(c2)OCO3)NC(=O)c2cccs2)CC1	·	·	·	0.693	·
SMILES	Tat export inh	E coli growth-1	AddAB inh	E coli growth-2	phage Ecoli inh
COc1ccc(C2=CC(=O)C[C@H](c3ccc(Cl)cc3)C2)cc1	12	-1	2	·	2
Cc1cc(C(=O)N/N=C/c2ccc(O)c(O)c2O)c(C)n1-c1ccccc1	-4	·	·	·	20*
CCC(C)c1ccc(C(C)NC(=S)NC2CCCCC2)cc1 (configuration not stated)	-1	11*	7	·	3
C=CC1c2cc(C)ccc2N(S(=O)(=O)c2ccc(C)cc2)C(c2ccccc2)C1(C#N)S(=O)(=O)c1ccccc1 (configuration not stated)	·	·	·	0.745	·
CCCC=C1CCCOC(C(=O)NCc2ccc(C)o2)(C(F)(F)F)C1 (configuration not stated)	·	·	·	0.67	·
CCOC(=O)C1C2COc3ccc(Br)cc3C2N2C(=O)C(C)NC(=O)[C@@]12C (some centres not stated)	·	·	·	0.687	·
O=C(NCc1ccc(Cl)cc1)C1CCN(S(=O)(=O)c2cccc3nonc23)CC1	-1	0	4	0.53*	0
COC(=O)C(C)NC(=O)C=Cc1ccc(OC)cc1 (configuration not stated)	·	·	·	0.725	·
COc1cccc(C=NNc2ccc([N+](=O)[O-])cn2)c1O	·	·	·	0.411*	·
Clc1ccc(OCCCNCc2ccccc2)c2ccccc12	-9	1	1	0.4*	4
Cc1csc(N=Cc2ccc([N+](=O)[O-])o2)n1	·	·	·	·	12*
O=C(CC1CC=CCCC(Cc2ccc(F)cc2)C(=O)OCC(c2ccccc2)NC1=O)NCCO (configuration not stated)	·	·	·	0.725	·
CC(C)CC(NC(=O)Nc1ccccc1F)C(=O)O (configuration not stated)	·	·	·	0.688	·
CC[C@H]1OC(=O)C[C@@H](O)[C@H](C)[C@@H](O[C@@H]2O[C@H](C)C[C@H](N(C)C)[C@H]2O)[C@@H](CC=O)C[C@@H](C)C(=O)C=C[C@]2(C)O[C@H]2[C@@H]1C	·	100*	99*	·	·
C#Cc1ccc(C2C=C(C(=O)N3CCOCC3)OC(OCc3ccc(CO)cc3)C2)cc1 (configuration not stated)	·	·	·	0.694	·
N#CCc1ccc(NC(=O)/C=C/c2ccc([N+](=O)[O-])o2)cc1	3	·	·	0.41*	·
N=C(N)c1ccc(/C=C/c2ccc(C(=N)N)cc2O)cc1	76*	4	6	0.66	7
C(=C\c1ccco1)/c1nc2ccccc2[nH]1	-29	2	7	0.57	10
CCSc1nnc(NC(=O)c2ccccn2)s1	19	11*	9	0.67	0
O=C(NCCc1ccc(Cl)cc1)C1CCN(S(=O)(=O)c2cccc3nonc23)CC1	-1	-2	5	0.76	-1
Cc1conc1NC(c1cccs1)c1ccc2cccnc2c1O (configuration not stated)	·	13*	13*	·	·
CC(=O)NNC(=S)NC(=O)c1ccc(C)cc1	3	-6	-4	0.72	0
c1ccc(CC2=NCCN2)cc1	?	0	-1	0.67	3
O=C(NCCCn1ccnc1)C(=O)NCC(c1ccco1)N1CCN(c2ccccc2)CC1 (configuration not stated)	0	2	0	0.72	1
c1ccc2c(c1)CCC2=NNc1nc2ccccc2[nH]1	·	·	·	0.464*	·
Oc1cccc2ccc(C=Cc3ccc(Br)s3)nc12	·	·	·	0.71	·
O=C(CSc1ccc2nnc(-c3ccccn3)n2n1)Nc1ccc2c(c1)OCO2	-9	78*	97*	0.71	1
CCCCSC(N)=NN=Cc1cc(C)ccc1O	·	·	·	0.688	·
CCCCCOc1ccc(Br)cc1CSC(=N)N	-8	·	·	0.48*	7
CCC(=O)NNC(=S)NC(=O)c1ccc(C)cc1	-7	-6	-9	0.5*	-5

High-throughput results (PubChem)
